A number with no mark means an inactive call. Results filed as inconclusive are left out. Entries that show only a call come without a potency. The source made the active and inactive calls. Unless noted, the call rests on the fitted dose curve; in most records, active means well fitted curve in the direction sought with a large enough effect in the repeat runs; inconclusive means weak or mixed curves; inactive means no such curve, though single readings can be large; an effect the other way counts as inactive or inconclusive.
Key:
[1] = qHTS assay to identify small molecule agonists of the sonic hedgehog signaling (Shh) pathway (AID 1259368; calls by dose curve;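 further: NIH/3T3-derived 3T3Gli1-Luc cells carrying a stable Gli1-driven firefly luciferase reporter; series mostly up to about 92 µM; nearly all actives have a fitted effect of over 15% in size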)
Outline: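 Read-out: firefly luciferase luminescence from a Gli1 response element reporter stably integrated in NIH/3T3-derived 3T3Gli1-Luc cells, measured 30 min at room temperature after reagent addition. Compound exposure lasted 24 hr at 37 C, 5% CO2.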

[2] = qHTS assay to identify small molecule antagonists of the sonic hedgehog signaling (Shh) pathway (AID 1259369; calls by dose curve; further: nearly all actives have a fitted effect of over 45% in size; further: potency means the concentration at half of the fitted maximal effect)
Outline: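 Luminescence readout: firefly Luc under Gli1 response element in 3T3Gli1-Luc cells (NIH/3T3 clone). Antagonist mode, stimulation by conditioned medium; compound exposure 24hr at 37 C, 5% CO2.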

[3] = biological target: Estrogen receptor beta (Homo sapiens) (UniProt Q92731); experiment: qHTS assay to identify small molecule agonists of the estrogen receptor beta (ER-beta) signaling pathway (AID 1259377; active means well fitted activation curve with a large enough effect in the signal ratio in the repeat runs, not every such curve was filed as active; the % refers to the signal ratio)
Outline: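 Read-out: beta-lactamase FRET fluorescence. Cell line: ER-beta-UAS-bla HEK293T in 2% charcoal-stripped FBS. Exposure: 16 hr at 37C. Substrate step: 2 h at room temperature.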

[4] = biological target: Estrogen receptor beta (Homo sapiens) (UniProt Q92731); experiment: qHTS assay to identify small molecule antagonists of the estrogen receptor beta (ER-beta) signaling pathway (AID 1259378; active means well fitted inhibition curve with a large enough effect in the signal ratio in the repeat runs, not every such curve was filed as active; the % refers to the signal ratio)
Outline: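 ER-beta-UAS-bla HEK293T cells in 2% charcoal-stripped FBS medium treated with compound plus 1nM final 17-beta-estradiol for 16 hr at 37C. Beta-lactamase reporter read by FRET substrate fluorescence after 2 hours at room temperature.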

[5] = qHTS assay to identify small molecule agonists of the androgen receptor (AR) signaling pathway in the presence of an antagonist - cell viability counter screen (AID 1259379);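 further: MDA-kb2 human breast cancer cells carrying an MMTV luciferase reporter; series mostly up to about 92 µM; nearly all actives have a fitted effect of over 25% in size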
Outline: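 Viability counter screen: CellTiter-Fluor fluorescence, measured in the same wells as the luciferase read-out. MDA-kb2 cells, 3,000/well, with nilutamide at 3.0uM final and compounds at 15 concentrations, 16 hr at 37C, 0% CO2.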

[6] = qHTS assay to identify small molecule agonists of the estrogen receptor beta (ER-beta) signaling pathway - cell viability counter screen (AID 1259380); further: nearly all actives have a fitted effect of over 30% in size
Outline: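 Luminescence read-out (CellTiter-Glo, 30 min, room temp) taken in the same wells as the beta-lactamase reporter assay; ER-beta-UAS-bla HEK293T cells exposed to DMSO-dissolved compounds for 16 hr at 37C in 2% charcoal-stripped FBS medium.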

[7] = qHTS assay to identify small molecule antagonists of the estrogen receptor beta (ER-beta) signaling pathway - cell viability counter screen (AID 1259382); further: series mostly up to about 92 µM; nearly all actives have a fitted effect of over 55% in size
Outline: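 Luminescent ATP read-out (CellTiter-Glo, 30 min, RT) taken in the same wells as the bla reporter assay. HEK293T ER-beta-UAS-bla cells in 2% charcoal-stripped FBS were exposed to compounds with 1nM E2 for 16 hr at 37C.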

[8] = qHTS assay to identify small molecule agonists of the estrogen receptor alpha (ER-alpha) signaling pathway in the presence of an antagonist - cell viability counter screen (AID 1259386);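 further: series mostly up to about 92 µM; cells exposed to compounds for 22 h at 37 °C before the viability read; nearly all actives have a fitted effect of over 30% in size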
Outline: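 Read-out: CellTiter-Fluor fluorescence after 1hr reagent incubation, measured in the same wells as the luciferase readout. VM7Luc4E2 cells were exposed to 15 compound concentrations with 10.0nM ICI-182,780 for 22hr at 37C.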

[9] = biological target: Progesterone receptor (Homo sapiens) (UniProt P06401); experiment: qHTS assay to identify small molecule agonists of the progesterone receptor (PR) signaling pathway (AID 1346784; calls by dose curve; further: nearly all actives have a fitted effect of over 30% in size)
Outline: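 Compounds were tested for PR agonism in HEK 293T cells bearing a beta-lactamase gene under UAS control. Treatment lasted 16 hr at 37C; signal came from fluorescence of a FRET substrate.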

[10] = biological target: Progesterone receptor (Homo sapiens) (UniProt P06401); experiment: qHTS assay to identify small molecule antagonists of the progesterone receptor (PR) signaling pathway (AID 1346795; active means well fitted inhibition curve with a large enough effect in the signal ratio in the repeat runs, not every such curve was filed as active; the % refers to the signal ratio; further: potency means the concentration at half of the fitted maximal effect)
Outline: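 In HEK293T cells bearing the PR-UAS-bla reporter, compound effects on promegestone-driven (1 nM) beta-lactamase expression are assessed after 16 hr using a fluorescent FRET substrate incubated 2 hr at room temperature.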

[11] = qHTS assay to identify small molecule antagonists of the progesterone receptor (PR) signaling pathway - cell viability counter screen (AID 1346798); further: series mostly up to about 92 µM; nearly all actives have a fitted effect of over 50% in size
Outline: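 Following a 4 hr attachment, PR-UAS-bla HEK293T cells in charcoal-stripped FBS medium were exposed to compounds with R5020 for 16 hr; CellTiter-Glo was added and luminescence read after 30 min at room temperature.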

[12] = qHTS assay to identify small molecule agonists of the progesterone receptor (PR) signaling pathway - cell viability counter screen (AID 1346799; calls by dose curve; further: nearly all actives have a fitted effect of over 45% in size)
Outline: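 Here, 3,000 PR-UAS-bla HEK293T cells per well were treated with compounds for 16 hr after a 6 hr preincubation at 37C and 5% CO2; cell viability is the CellTiter-Glo luminescence signal.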

[13] = qHTS assay to identify small molecule antagonists of the TGF-beta/Smad signaling pathway - cell viability counter screen (AID 1346824); further: nearly all actives have a fitted effect of over 50% in size
Outline: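 SBE-bla HEK 293T cells, incubated overnight, then compound plus 0.25 ng/mL TGF-beta1 (stock added) for 5 hr at 37 C. Viability was read in the same wells by CellTiter-Glo luminescence after 30 min at room temperature.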

[14] = qHTS assay to identify small molecule agonists of the TGF-beta/Smad signaling pathway - cell viability counter screen (AID 1346829); further: top concentration of the series differs between compounds; nearly all actives have a fitted effect of over 45% in size
Outline: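 Cytotoxicity counter screen: CellTiter-Glo luminescence (30 min, room temperature) measured in the SBE-bla HEK 293T reporter wells after 5 hr compound treatment at 37 C and the 2 hr substrate step.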

[15] = qHTS assay to identify small molecule agonists of the TGF-beta/Smad signaling pathway (AID 1346859; active means well fitted activation curve with a large enough effect in the signal ratio in the repeat runs, not every such curve was filed as active; the % refers to the signal ratio; further: series mostly up to about 77 µM)
Outline: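 Each well held 4,000 SBE-bla HEK 293T cells incubated overnight before compound addition; 5 hr later the cleavable FRET substrate went on for 2 hr at room temperature, and fluorescence was read at two emissions.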

[16] = qHTS assay to identify small molecule agonists or antagonists of the thyroid stimulating hormone receptor (TSHR) signaling pathway - wild type cell line counter screen (AID 1259384; calls by dose curve)
Outline: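 Wild-type Hek293 cells, 800/well, 18 h at 37C, then compound with Ro20-1724 for 30 min RT. cAMP by HTRF (cAMP-d2/anti-cAMP cryptate), 1 h RT, fluorescence read. 15 concentrations, triplicates.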

[17] = biological target: Thyrotropin receptor (Homo sapiens) (UniProt P16473); experiment: qHTS assay to identify small molecule antagonists of the thyroid stimulating hormone receptor (TSHR) signaling pathway (AID 1259385; calls by dose curve; further: nearly all actives have a fitted effect of over 20% in size)
Outline: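 TSHR-HEK293 cells (800/well) plated 18 h, then compounds with Ro20-1724 and TSH at 1.5 ng/mL final, 30 min at room temperature. cAMP quantified by HTRF (cAMP-d2/anti-cAMP-cryptate, 1 h); 15 concentrations in triplicate.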

[18] = biological target: Estrogen receptor (Homo sapiens) (UniProt P03372); experiment: qHTS assay to identify small molecule agonists of the estrogen receptor alpha (ER-alpha) signaling pathway in the presence of an antagonist (AID 1259383; calls by dose curve; further: top concentration of the series differs between compounds; nearly all actives have a fitted effect of over 15% in size)
Outline: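 Luciferase luminescence (ONE-Glo, 30min at room temperature) measured in VM7Luc4E2 cells after 22hr compound exposure at 15 concentrations, with 10.0nM ICI-182,780 final present; cells express endogenous ER-alpha and carry four EREs upstream of luciferase.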

[19] = biological target: Androgen receptor (Homo sapiens) (UniProt P10275); experiment: qHTS assay to identify small molecule agonists of the androgen receptor (AR) signaling pathway in the presence of an antagonist (AID 1259381; calls by dose curve; further: nearly all actives have a fitted effect of over 15% in size)
Outline: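 Luciferase read-out (ONE-Glo, 30min room temperature) in MDA-kb2 MMTV-reporter cells; agonist mode run in presence of AR antagonist nilutamide, 3.0uM final. Compounds tested as 15-point series, 16hr exposure at 37C, 0% CO2.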

[20] = biological target: Thyrotropin-releasing hormone receptor (Homo sapiens) (UniProt P34981); experiment: qHTS assay to identify small molecule antagonists of the thyrotropin-releasing hormone receptor (TRHR) signaling pathway (AID 1346877; active means well fitted inhibition curve with a large enough effect in the repeat runs, not every such curve was filed as active; further: series mostly up to about 51 µM)
Outline: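 HEK293/TRHR cells, 18 h, 37 °C; Ca2+ dye 2 h; cpd 5 min RT; TRH 1 nM final; fluorescence read 3 min, 1 s intervals; 15 concs, triplicate.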

Chain of Estrogen receptor (Homo sapiens) (P03372 whole entry, looked up): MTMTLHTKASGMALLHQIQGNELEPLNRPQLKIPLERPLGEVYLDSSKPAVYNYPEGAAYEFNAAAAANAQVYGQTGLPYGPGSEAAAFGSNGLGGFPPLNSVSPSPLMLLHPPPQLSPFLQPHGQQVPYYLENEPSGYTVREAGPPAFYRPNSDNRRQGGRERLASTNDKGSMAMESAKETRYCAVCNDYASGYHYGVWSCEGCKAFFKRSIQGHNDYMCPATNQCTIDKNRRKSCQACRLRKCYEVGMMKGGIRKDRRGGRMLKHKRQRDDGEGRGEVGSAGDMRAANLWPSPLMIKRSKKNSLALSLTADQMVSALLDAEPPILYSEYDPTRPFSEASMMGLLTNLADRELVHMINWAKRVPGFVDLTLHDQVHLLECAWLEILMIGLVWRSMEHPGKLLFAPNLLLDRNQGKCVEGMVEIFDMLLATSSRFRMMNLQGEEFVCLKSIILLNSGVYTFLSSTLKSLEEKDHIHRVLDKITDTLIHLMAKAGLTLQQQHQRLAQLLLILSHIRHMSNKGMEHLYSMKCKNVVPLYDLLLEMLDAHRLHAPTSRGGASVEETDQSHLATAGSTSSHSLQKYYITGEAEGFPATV
Chain of Thyrotropin receptor (Homo sapiens) (P16473 whole entry, looked up): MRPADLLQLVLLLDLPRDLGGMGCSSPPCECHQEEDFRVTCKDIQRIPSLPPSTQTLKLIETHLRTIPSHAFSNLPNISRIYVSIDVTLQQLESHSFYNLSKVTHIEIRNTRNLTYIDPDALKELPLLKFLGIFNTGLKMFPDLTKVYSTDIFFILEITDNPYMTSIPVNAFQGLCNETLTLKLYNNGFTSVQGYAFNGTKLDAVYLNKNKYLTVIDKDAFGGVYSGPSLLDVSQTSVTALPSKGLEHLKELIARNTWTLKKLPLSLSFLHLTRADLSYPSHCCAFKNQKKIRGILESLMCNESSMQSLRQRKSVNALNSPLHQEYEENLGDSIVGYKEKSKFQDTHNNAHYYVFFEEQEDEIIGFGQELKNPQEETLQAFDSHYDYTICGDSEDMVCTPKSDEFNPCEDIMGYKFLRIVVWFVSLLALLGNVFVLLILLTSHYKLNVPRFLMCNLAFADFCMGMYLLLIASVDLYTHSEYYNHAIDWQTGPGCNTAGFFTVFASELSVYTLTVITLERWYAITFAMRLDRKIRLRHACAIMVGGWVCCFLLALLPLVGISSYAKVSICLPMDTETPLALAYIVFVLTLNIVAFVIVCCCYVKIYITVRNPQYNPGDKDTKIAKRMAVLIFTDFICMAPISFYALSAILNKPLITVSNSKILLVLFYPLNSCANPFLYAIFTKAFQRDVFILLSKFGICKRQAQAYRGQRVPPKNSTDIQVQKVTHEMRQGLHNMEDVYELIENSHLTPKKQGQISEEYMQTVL
Chain of Thyrotropin-releasing hormone receptor (Homo sapiens) (P34981 whole entry, looked up): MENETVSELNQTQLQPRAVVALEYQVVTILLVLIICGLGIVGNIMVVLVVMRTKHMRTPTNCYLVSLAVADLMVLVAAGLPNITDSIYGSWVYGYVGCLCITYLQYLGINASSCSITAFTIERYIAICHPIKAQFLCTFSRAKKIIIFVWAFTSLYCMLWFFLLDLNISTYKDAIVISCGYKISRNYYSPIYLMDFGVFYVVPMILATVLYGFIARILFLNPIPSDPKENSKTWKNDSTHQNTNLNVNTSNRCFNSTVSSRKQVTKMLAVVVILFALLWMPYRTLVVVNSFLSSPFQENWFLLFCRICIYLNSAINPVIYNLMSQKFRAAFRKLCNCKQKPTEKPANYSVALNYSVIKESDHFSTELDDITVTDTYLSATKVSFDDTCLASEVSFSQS
Chain of Progesterone receptor (Homo sapiens) (P06401 whole entry, looked up): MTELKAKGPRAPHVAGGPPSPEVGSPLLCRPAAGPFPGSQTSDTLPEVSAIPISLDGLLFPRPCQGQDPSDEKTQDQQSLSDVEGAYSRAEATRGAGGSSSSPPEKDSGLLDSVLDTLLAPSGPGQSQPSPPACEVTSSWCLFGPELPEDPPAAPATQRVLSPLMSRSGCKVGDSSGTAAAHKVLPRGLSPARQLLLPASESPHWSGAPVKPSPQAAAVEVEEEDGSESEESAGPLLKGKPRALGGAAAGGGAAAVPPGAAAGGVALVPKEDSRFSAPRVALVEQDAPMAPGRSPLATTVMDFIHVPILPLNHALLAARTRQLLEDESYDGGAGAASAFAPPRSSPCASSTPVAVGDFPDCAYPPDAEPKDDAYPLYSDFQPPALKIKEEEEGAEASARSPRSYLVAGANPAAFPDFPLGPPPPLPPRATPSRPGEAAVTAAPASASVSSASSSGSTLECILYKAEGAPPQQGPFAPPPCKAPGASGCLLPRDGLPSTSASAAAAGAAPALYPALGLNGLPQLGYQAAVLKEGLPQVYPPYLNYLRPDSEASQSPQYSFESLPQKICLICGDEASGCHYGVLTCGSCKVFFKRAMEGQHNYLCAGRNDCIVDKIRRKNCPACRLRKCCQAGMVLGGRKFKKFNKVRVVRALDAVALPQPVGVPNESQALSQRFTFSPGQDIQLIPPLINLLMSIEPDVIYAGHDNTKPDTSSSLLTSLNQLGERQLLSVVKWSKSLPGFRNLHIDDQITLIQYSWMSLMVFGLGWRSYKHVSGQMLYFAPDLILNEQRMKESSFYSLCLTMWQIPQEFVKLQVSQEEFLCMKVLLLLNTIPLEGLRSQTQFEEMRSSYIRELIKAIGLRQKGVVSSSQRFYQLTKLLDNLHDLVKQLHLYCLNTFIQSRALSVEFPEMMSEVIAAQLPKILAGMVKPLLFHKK
Chain of Estrogen receptor beta (Homo sapiens) (Q92731 whole entry, looked up): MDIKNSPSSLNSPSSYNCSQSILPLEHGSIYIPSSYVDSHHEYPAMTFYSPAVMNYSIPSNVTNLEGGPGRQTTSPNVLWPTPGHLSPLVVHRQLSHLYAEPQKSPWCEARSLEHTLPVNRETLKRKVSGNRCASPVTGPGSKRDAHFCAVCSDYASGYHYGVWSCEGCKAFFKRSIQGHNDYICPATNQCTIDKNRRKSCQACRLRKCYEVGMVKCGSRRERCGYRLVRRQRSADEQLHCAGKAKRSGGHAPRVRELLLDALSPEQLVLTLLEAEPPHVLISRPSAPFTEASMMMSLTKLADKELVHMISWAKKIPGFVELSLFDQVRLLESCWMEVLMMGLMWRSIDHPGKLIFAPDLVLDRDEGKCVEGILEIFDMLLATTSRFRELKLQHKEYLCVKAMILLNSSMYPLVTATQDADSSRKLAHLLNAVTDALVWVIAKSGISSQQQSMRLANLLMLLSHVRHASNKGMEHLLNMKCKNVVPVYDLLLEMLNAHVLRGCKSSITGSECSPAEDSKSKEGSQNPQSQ
Chain of Androgen receptor (Homo sapiens) (P10275 whole entry, looked up): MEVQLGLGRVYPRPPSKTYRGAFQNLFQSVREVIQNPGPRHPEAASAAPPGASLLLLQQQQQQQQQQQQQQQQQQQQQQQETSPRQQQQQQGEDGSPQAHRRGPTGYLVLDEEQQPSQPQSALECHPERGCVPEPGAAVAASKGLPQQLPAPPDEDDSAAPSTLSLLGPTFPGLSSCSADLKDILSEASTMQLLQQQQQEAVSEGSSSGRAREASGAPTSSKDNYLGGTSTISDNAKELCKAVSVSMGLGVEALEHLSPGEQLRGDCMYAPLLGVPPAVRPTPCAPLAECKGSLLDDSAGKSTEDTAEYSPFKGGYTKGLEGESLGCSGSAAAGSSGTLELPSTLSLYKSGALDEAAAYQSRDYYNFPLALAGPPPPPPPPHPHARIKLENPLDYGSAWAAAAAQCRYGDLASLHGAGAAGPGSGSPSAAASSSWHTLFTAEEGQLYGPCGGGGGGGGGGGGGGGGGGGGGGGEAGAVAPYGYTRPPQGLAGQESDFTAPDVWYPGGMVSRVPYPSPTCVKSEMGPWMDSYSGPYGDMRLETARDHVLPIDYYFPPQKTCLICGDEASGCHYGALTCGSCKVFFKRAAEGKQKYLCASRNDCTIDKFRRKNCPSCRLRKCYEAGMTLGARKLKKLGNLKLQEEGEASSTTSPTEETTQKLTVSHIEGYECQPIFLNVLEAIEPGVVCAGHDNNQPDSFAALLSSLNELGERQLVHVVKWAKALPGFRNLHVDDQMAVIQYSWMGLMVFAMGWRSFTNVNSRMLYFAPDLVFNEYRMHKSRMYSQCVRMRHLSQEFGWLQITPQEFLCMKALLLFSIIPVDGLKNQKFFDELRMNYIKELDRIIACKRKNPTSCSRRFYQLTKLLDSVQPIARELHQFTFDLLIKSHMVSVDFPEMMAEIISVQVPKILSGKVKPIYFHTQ

SMILES	Potency [1]	Potency [2]	Potency [3]	Potency [4]	Potency [5]	Potency [6]	Potency [7]	Potency [8]	Potency [9]	Potency [10]	Potency [11]	Potency [12]	Potency [13]	Potency [14]	outcome [15]	outcome [16]	Potency [17]	Potency [18]	Potency [19]	Potency [20]
Cc1ccccc1CCl	inactive	inactive	inactive	inactive	inactive	inactive	inactive	inactive	inactive	inactive	inactive	inactive	inactive	inactive	inactive					
c1ccc(CN2CCNCC2)cc1	inactive	inactive	inactive	inactive	inactive	inactive	inactive		inactive	inactive	inactive		inactive	inactive	inactive	inactive	inactive			
CCCN(CC1CC1)c1c([N+](=O)[O-])cc(C(F)(F)F)cc1[N+](=O)[O-]	inactive	inactive	inactive	inactive	inactive	inactive	inactive		inactive		inactive	inactive	inactive	inactive	inactive	inactive	inactive	inactive		
CCO[C@H]1O[C@@H]2OC3(C)CC[C@H]4[C@H](C)CC[C@@H]([C@H]1C)[C@@]24OO3	inactive	inactive	inactive	inactive	inactive	inactive		inactive	inactive		inactive	inactive	inactive					inactive	inactive	inactive
C=CC(=O)OC(C)(C)C	inactive	inactive	inactive	inactive	inactive	inactive	inactive	inactive			inactive			inactive	inactive	inactive	inactive			
Clc1cccc(SC2CCNCC2)n1	inactive	26.6 µM (active)	inactive	inactive	inactive	inactive	inactive	inactive	inactive	inactive	inactive	inactive	inactive	inactive	inactive	inactive	inactive	inactive		
N#C/C(N)=C(/N)C#N	inactive	inactive	inactive	inactive	inactive	inactive	inactive	inactive	inactive		inactive	inactive	inactive	inactive	inactive	inactive	inactive	inactive		inactive
O=C(CBr)Nc1ccc(Cl)cc1C(=O)c1ccccc1F	inactive	inactive	inactive	inactive	inactive	inactive	inactive		inactive	21.1 µM (active)	inactive	inactive	inactive	inactive	inactive	inactive	inactive	inactive	inactive	inactive

Reference: PubChem BioAssay (Tox21)
